# Data: the supplement of paper PMC10849652
# About 8,800 targets were measured; listed, in parts, are those with a hit and a random draw of the rest. About 0.5% of all pairs of compound and target were hits. Unmarked numbers belong to inactive results.
# Tests used:
# Test in all cases: log2 fold change, soluble protein after heating vs DMSO (PISA); higher = thermal stabilisation; K562 lysate, 10 uM; active = over 0.2 and 3.5 SD of the protein, either way, in both replicates (recomputed)
# nilotinib = compound: Cc1cn(-c2cc(NC(=O)c3ccc(C)c(Nc4nccc(-c5cccnc5)n4)c3)cc(C(F)(F)F)c2)cn1 [nilotinib]
# In short: (§1)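 Pellets of K562 cells were dounce-homogenised in PBS pH 7.4 with 1 mM MgCl2, and the crude extract was held at 1 mg/mL protein for a 30 min treatment with 10 μM compound. Aliquots were heated for 3 min over 48°C-58°C and pooled before NP-40 was added to 0.5% at 4°C. The supernatant from 21,000xg for 90 min was quantified by TMTpro 16plex LC-MS/MS with channel sums equalised. Values are reported from duplicates as log-two fold change in thermal stability relative to solvent controls.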
# [1] = compound: Cc1nc(Nc2n[nH]c3c2CN(C(=O)N[C@H](CN(C)C)c2ccccc2)C3(C)C)c2sccc2n1
# In short: as §1
# dasatinib = compound: Cc1nc(Nc2ncc(C(=O)Nc3c(C)cccc3Cl)s2)cc(N2CCN(CCO)CC2)n1 [dasatinib]
# In short: as §1
# [2] = compound: Cc1ncc(-c2ccnc(Nc3ccc(S(C)(=O)=O)cc3)n2)n1C(C)C
# In short: as §1
# [3] = compound: Cn1cc(-c2ccc3c(c2)CCN3C(=O)Cc2cccc(C(F)(F)F)c2)c2c(N)ncnc21
# In short: as §1
# tipifarnib = compound: Cn1cncc1[C@@](N)(c1ccc(Cl)cc1)c1ccc2c(c1)c(-c1cccc(Cl)c1)cc(=O)n2C [tipifarnib]
# In short: as §1
# [4] = compound: NC(=O)c1cnc(N[C@@H]2CCCC[C@@H]2N)nc1Nc1cccc(-n2nccn2)c1
# In short: as §1
# [5] = compound: NC1(c2ccc(-c3nc4ccn5c(=O)[nH]nc5c4cc3-c3ccccc3)cc2)CCC1
# In short: as §1
# [6] = compound: NCC(=O)Nc1ccc(-n2nc(C(F)(F)F)cc2-c2ccc3c(ccc4ccccc43)c2)cc1
# In short: as §1
# vorinostat = compound: O=C(CCCCCCC(=O)Nc1ccccc1)NO [vorinostat]
# In short: as §1
# silmitasertib = compound: O=C(O)c1ccc2c(c1)nc(Nc1cccc(Cl)c1)c1ccncc12 [silmitasertib]
# In short: as §1
# entospletinib = compound: c1cn2cc(-c3ccc4cn[nH]c4c3)nc(Nc3ccc(N4CCOCC4)cc3)c2n1 [entospletinib]
# In short: as §1
# quisinostat = compound: Cn1cc(CNCC2CCN(c3ncc(C(=O)NO)cn3)CC2)c2ccccc21 [quisinostat]
# In short: as §1
# [7] = compound: NC(=O)Nc1cc(-c2cccc(F)c2)sc1C(=O)N[C@H]1CCCNC1
# In short: as §1
# [8] = compound: O=C1NC(=O)C(c2cnc3ccccn23)=C1c1cn2c3c(cc(F)cc13)CN(C(=O)N1CCCCC1)CC2
# In short: as §1
# UniProt O15120, sequence (O15120 whole entry, looked up): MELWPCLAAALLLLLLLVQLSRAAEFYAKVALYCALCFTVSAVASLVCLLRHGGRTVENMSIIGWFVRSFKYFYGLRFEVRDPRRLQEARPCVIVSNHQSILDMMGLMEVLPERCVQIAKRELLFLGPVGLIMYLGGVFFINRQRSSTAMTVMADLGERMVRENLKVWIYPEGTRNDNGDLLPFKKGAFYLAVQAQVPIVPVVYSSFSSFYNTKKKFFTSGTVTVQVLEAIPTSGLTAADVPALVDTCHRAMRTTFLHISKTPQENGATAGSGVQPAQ
# UniProt P00519, sequence (P00519 whole entry, looked up): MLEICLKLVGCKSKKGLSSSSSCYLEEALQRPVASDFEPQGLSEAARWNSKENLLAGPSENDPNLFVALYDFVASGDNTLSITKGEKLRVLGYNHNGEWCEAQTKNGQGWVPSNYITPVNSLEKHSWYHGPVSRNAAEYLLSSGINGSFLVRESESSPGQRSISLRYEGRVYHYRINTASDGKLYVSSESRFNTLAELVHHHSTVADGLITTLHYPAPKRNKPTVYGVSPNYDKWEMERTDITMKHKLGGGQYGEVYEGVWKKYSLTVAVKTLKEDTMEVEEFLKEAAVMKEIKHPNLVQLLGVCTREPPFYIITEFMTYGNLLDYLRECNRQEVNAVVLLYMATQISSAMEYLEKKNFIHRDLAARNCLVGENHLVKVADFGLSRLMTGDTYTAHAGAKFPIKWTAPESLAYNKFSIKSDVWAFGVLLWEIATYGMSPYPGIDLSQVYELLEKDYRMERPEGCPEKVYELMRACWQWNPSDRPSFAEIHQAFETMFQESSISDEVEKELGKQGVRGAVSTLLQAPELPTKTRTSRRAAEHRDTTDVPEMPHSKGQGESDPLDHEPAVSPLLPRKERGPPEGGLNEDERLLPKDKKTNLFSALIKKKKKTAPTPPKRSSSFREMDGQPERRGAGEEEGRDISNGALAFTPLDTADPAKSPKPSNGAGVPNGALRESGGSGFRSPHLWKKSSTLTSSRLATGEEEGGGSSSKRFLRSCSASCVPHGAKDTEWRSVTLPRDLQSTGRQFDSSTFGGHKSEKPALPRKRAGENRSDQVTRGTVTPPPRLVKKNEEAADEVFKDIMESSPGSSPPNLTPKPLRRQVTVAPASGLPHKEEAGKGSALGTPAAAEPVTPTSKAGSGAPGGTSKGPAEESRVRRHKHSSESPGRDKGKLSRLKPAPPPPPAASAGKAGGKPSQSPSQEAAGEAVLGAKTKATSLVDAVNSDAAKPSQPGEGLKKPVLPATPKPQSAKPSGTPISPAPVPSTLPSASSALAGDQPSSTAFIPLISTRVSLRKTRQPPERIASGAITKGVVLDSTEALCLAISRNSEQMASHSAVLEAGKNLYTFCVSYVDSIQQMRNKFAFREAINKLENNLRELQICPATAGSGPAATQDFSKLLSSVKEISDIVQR
# UniProt Q99758, sequence (Q99758 whole entry, looked up): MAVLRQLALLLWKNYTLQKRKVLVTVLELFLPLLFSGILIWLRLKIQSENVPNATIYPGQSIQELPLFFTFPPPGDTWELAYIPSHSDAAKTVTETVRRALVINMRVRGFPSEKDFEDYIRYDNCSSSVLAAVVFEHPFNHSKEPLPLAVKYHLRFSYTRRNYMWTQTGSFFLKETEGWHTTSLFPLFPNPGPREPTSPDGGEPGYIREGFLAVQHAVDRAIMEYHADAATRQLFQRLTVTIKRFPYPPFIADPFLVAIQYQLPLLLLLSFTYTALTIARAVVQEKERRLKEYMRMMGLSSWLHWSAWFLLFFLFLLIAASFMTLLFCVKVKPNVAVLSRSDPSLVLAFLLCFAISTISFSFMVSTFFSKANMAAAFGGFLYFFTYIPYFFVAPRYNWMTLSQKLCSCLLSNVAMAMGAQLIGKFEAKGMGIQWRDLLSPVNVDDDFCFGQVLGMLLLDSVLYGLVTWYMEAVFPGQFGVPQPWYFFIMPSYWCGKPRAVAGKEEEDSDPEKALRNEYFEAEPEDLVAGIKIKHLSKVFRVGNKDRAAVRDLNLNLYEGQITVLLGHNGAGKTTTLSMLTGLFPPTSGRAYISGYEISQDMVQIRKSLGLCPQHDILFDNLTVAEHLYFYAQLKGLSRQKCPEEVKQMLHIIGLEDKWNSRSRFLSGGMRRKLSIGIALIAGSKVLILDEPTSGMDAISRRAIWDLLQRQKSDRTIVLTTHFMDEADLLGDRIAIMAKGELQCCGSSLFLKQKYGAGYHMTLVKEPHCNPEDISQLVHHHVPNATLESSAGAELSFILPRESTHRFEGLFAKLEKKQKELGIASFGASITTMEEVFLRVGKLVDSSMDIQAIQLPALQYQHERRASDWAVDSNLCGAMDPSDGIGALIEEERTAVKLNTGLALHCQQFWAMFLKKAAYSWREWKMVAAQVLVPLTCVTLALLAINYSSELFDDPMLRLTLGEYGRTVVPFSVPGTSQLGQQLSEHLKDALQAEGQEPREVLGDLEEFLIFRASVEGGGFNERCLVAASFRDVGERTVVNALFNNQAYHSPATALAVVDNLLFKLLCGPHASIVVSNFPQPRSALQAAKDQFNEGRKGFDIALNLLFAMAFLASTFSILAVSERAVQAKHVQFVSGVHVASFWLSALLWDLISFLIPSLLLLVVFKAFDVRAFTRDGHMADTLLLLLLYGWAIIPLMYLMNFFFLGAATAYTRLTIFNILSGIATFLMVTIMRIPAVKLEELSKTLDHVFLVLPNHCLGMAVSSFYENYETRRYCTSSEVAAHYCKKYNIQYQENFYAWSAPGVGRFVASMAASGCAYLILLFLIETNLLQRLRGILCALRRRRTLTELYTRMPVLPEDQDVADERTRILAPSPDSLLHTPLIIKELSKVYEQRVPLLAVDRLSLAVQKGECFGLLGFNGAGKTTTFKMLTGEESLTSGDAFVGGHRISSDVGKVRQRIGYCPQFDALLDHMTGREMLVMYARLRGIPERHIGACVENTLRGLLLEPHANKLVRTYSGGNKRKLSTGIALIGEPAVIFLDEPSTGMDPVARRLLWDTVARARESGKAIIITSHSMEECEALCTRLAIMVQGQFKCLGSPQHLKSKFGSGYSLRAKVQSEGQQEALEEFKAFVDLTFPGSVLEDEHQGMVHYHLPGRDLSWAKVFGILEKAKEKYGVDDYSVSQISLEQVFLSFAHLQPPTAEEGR
# UniProt P78536, sequence (P78536 whole entry, looked up): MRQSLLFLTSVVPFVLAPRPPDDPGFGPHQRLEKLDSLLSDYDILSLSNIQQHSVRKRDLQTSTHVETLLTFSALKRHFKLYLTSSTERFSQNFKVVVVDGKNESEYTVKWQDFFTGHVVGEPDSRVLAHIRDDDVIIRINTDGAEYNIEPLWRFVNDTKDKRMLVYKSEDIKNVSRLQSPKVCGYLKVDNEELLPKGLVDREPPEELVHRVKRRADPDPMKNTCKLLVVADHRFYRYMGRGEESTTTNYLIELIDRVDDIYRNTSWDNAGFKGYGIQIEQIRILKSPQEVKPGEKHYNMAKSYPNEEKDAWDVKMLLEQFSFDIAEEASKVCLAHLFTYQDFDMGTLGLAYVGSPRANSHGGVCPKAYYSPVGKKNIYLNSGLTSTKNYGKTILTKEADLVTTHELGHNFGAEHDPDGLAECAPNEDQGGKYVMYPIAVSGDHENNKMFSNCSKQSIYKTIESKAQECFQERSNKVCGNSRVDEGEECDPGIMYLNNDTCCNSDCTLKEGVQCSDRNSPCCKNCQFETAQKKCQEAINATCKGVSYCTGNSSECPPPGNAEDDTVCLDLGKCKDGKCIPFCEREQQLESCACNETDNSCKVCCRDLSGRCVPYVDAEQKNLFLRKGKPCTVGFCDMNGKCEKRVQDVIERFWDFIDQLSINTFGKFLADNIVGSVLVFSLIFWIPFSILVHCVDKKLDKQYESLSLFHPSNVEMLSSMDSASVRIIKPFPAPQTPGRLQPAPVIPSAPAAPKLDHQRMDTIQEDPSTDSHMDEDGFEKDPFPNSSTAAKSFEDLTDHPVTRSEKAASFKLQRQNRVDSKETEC
# UniProt P54886, sequence (P54886 whole entry, looked up): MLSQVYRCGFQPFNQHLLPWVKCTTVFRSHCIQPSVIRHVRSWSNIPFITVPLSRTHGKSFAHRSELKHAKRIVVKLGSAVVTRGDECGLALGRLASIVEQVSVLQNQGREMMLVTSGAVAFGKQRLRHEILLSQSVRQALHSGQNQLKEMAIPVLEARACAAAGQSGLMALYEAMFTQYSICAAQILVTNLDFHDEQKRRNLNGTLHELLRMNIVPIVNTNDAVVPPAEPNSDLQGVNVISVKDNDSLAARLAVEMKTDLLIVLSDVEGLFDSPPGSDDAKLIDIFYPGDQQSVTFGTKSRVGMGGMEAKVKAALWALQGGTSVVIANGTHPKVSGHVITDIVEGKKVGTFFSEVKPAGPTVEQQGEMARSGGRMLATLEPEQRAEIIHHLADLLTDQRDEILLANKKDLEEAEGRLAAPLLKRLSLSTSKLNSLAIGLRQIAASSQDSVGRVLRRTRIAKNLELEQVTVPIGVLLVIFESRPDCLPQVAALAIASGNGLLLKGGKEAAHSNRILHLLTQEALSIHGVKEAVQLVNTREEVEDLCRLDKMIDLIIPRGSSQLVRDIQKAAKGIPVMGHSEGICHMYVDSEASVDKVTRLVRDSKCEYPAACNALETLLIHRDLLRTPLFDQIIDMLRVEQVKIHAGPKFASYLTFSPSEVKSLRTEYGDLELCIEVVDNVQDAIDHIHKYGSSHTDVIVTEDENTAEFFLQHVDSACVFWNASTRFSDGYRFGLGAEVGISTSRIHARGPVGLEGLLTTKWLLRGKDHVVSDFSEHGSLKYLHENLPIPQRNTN
# UniProt Q9BQI0, sequence (Q9BQI0 whole entry, looked up): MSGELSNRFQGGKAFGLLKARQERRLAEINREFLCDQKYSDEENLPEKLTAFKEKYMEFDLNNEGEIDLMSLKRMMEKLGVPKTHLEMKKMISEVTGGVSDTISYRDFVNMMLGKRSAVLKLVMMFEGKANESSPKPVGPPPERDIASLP
# UniProt P14621, sequence (P14621 whole entry, looked up): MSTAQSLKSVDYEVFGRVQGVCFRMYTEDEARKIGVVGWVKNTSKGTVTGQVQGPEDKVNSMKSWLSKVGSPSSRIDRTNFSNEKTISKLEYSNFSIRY
Target,log2 fold change (nilotinib),log2 fold change [1],log2 fold change (dasatinib),log2 fold change [2],log2 fold change [3],log2 fold change (tipifarnib),log2 fold change [4],log2 fold change [5],log2 fold change [6],log2 fold change (vorinostat),log2 fold change (silmitasertib),log2 fold change (entospletinib),log2 fold change (quisinostat),log2 fold change [7],log2 fold change [8]
ANKRD30B (UniProt Q9BXX2),0.061,-0.076,-0.061,0.072,-0.015,-0.065,0.059,-0.051,0.228,0.147,0.047,0.025,,,
AIF1L (UniProt Q9BQI0),-0.263,-0.176,0.118,0.142,-0.058,0.123,-0.012,0.016,,-0.048,0.083,0.116,-0.075,-0.112,0.022
AIMP2 isoform 2 (UniProt Q13155),,,,,,,0.017,,,,,,-0.106,0.067,-0.07
ABL1 isoform 2 (UniProt P00519),,0.006,,0.019,-0.002,-0.074,0.022,-0.009,-0.003,-0.328 (active),-0.019,-0.008,-0.074,0.08,-0.042
ALDH18A1 isoform 2 (UniProt P54886),,,0.089,,0.181,,,,0.097,,,,0.397,-0.093,0.204
ACLY isoform 2 (UniProt P53396),0.08,0.038,,0.191,,0.02,-0.062,,0.091,,,-0.047,0.162,-0.027,-0.061
ALDH3A1 (UniProt P30838),,,1.35 (active),,-0.024,,0.055,-0.018,,0.145,-0.113,,-0.381,-0.065,0.023
ABHD13 (UniProt Q7L211),0.152,-0.186,-0.177,-0.069,0.21,-0.233,0.037,,0.023,,,-0.12,0.121,-0.029,0.027
ADAM17 (UniProt P78536),-0.093,-0.151,-0.032,0.021,0.054,0.039,,-0.012,0.014,0.089,-0.006,0.014,0.01,0.002,0.042
ANP32E isoform 3 (UniProt Q9BTT0),,,,,,,,,0.135,,,-0.095,,,
AGPAT2 (UniProt O15120),-0.044,0.046,,-0.037,,0.029,,0.02,-0.234,0.104,-0.026,0.063,0.006,0.018,-0.052
AGGF1 (UniProt Q8N302),0.02,0.055,,0.087,,-0.06,0.075,0.024,0.135,0.059,-0.06,-0.015,-0.041,-0.007,0
AMDHD2 (UniProt Q9Y303),,,,,,,,,-0.092,,,,-0.001,0.048,0.042
ABCA3 (UniProt Q99758),,,0.044,,-0.066,,0.001,-0.019,-0.157,0.087,-0.062,0.28,0.08,-0.092,0
ABCC5 (UniProt O15440),,,0.105,,-0.047,,-0.035,-0.015,0.025,0.042,-0.023,-0.036,-0.003,0.035,-0.028
ADD1 isoform 4 (UniProt P35611),,,-0.017,,-0.075,,-0.109,-0.274,0.037,0.237,-0.148,0.056,,,
"ACAT1, A0A5F9ZHJ0",-0.176,0.063,,0.024,,0.07,,,,,,,,,
ANKRD30A (UniProt Q9BXX3),-0.008,-0.012,0.006,-0.039,-0.017,0.15,0.807,,,,,-0.135,0.179,0.047,-0.011
ARHGEF2 (UniProt V9GYF0),0.029,-0.119,0.02,-0.113,-0.139,-0.23,0.117,,0.157,,,0.081,,,
ALG3 (UniProt Q92685),,,-0.049,,0.068,,0.092,-0.036,-0.107,0.461 (active),0.285,-0.01,0.077,-0.017,-0.157
AP5B1 (UniProt Q2VPB7),0.001,-0.033,0.065,-0.053,-0.072,-0.087,-0.023,-0.036,,-0.062,0.044,0.022,-0.027,0.324 (active),-0.094
AP3D1 isoform 2 (UniProt O14617),-0.287,0.035,,0.376,,-0.132,0.034,-0.121,0.179,-0.738 (active),0.02,,,,
ACYP2 (UniProt P14621),-0.008,-0.079,,0.097,,0.009,-0.026,0.019,0.066,0.147,-0.081,,-0.047,-0.009,0.012
